From the supplement of paper PMC12067093, “Discovery and optimisation of a covalent ligand for TRIM25 and its application to targeted protein ubiquitination” (Chemical Science, 2025)
About 21,000 targets were measured; listed, in parts, are those with the largest changes and a random draw of the rest.

These targets were tested with Cc1cc(ccc1-c1ccccc1)C(=O)N1CCCN(CC1)C(=O)CCl [compound 10] (assay: probe-labelled cysteine peptide fold change vs DMSO (competition) (log2 fold change); higher = less target engagement (more negative = stronger competition)). Conditions: 50 µM; THP-1; incubation time: 4 h.
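Note: competitive profiling in live THP-1 cells: cysteine peptides tagged with an iodoacetamide desthiobiotin (IA-DTB) probe, intensity after compound treatment relative to DMSO-treated cells.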

Sequence of UniProt P49754 (P49754 whole entry, looked up): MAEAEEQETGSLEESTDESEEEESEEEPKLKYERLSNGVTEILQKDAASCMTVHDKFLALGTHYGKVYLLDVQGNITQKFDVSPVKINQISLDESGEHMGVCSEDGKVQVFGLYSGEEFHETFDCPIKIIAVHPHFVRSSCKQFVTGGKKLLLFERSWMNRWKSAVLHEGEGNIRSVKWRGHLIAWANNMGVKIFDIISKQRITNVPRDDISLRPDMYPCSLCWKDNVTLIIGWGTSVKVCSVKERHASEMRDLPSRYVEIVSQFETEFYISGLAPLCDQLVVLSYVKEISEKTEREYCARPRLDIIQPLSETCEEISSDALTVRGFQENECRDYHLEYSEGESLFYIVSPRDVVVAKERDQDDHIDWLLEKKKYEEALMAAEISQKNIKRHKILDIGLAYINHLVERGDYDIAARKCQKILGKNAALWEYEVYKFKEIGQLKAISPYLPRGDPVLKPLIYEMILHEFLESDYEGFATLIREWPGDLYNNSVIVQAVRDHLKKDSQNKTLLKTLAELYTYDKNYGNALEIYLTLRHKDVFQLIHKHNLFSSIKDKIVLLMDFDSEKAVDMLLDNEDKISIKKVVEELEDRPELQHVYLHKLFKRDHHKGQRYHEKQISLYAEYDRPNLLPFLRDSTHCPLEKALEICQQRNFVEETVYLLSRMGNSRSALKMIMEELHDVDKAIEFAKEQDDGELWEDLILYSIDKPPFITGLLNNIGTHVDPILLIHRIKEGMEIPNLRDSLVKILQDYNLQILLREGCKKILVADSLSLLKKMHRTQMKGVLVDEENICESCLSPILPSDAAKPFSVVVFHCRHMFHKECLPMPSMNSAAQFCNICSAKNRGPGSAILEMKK
Sequence of UniProt Q70CQ2 (Q70CQ2 whole entry, looked up): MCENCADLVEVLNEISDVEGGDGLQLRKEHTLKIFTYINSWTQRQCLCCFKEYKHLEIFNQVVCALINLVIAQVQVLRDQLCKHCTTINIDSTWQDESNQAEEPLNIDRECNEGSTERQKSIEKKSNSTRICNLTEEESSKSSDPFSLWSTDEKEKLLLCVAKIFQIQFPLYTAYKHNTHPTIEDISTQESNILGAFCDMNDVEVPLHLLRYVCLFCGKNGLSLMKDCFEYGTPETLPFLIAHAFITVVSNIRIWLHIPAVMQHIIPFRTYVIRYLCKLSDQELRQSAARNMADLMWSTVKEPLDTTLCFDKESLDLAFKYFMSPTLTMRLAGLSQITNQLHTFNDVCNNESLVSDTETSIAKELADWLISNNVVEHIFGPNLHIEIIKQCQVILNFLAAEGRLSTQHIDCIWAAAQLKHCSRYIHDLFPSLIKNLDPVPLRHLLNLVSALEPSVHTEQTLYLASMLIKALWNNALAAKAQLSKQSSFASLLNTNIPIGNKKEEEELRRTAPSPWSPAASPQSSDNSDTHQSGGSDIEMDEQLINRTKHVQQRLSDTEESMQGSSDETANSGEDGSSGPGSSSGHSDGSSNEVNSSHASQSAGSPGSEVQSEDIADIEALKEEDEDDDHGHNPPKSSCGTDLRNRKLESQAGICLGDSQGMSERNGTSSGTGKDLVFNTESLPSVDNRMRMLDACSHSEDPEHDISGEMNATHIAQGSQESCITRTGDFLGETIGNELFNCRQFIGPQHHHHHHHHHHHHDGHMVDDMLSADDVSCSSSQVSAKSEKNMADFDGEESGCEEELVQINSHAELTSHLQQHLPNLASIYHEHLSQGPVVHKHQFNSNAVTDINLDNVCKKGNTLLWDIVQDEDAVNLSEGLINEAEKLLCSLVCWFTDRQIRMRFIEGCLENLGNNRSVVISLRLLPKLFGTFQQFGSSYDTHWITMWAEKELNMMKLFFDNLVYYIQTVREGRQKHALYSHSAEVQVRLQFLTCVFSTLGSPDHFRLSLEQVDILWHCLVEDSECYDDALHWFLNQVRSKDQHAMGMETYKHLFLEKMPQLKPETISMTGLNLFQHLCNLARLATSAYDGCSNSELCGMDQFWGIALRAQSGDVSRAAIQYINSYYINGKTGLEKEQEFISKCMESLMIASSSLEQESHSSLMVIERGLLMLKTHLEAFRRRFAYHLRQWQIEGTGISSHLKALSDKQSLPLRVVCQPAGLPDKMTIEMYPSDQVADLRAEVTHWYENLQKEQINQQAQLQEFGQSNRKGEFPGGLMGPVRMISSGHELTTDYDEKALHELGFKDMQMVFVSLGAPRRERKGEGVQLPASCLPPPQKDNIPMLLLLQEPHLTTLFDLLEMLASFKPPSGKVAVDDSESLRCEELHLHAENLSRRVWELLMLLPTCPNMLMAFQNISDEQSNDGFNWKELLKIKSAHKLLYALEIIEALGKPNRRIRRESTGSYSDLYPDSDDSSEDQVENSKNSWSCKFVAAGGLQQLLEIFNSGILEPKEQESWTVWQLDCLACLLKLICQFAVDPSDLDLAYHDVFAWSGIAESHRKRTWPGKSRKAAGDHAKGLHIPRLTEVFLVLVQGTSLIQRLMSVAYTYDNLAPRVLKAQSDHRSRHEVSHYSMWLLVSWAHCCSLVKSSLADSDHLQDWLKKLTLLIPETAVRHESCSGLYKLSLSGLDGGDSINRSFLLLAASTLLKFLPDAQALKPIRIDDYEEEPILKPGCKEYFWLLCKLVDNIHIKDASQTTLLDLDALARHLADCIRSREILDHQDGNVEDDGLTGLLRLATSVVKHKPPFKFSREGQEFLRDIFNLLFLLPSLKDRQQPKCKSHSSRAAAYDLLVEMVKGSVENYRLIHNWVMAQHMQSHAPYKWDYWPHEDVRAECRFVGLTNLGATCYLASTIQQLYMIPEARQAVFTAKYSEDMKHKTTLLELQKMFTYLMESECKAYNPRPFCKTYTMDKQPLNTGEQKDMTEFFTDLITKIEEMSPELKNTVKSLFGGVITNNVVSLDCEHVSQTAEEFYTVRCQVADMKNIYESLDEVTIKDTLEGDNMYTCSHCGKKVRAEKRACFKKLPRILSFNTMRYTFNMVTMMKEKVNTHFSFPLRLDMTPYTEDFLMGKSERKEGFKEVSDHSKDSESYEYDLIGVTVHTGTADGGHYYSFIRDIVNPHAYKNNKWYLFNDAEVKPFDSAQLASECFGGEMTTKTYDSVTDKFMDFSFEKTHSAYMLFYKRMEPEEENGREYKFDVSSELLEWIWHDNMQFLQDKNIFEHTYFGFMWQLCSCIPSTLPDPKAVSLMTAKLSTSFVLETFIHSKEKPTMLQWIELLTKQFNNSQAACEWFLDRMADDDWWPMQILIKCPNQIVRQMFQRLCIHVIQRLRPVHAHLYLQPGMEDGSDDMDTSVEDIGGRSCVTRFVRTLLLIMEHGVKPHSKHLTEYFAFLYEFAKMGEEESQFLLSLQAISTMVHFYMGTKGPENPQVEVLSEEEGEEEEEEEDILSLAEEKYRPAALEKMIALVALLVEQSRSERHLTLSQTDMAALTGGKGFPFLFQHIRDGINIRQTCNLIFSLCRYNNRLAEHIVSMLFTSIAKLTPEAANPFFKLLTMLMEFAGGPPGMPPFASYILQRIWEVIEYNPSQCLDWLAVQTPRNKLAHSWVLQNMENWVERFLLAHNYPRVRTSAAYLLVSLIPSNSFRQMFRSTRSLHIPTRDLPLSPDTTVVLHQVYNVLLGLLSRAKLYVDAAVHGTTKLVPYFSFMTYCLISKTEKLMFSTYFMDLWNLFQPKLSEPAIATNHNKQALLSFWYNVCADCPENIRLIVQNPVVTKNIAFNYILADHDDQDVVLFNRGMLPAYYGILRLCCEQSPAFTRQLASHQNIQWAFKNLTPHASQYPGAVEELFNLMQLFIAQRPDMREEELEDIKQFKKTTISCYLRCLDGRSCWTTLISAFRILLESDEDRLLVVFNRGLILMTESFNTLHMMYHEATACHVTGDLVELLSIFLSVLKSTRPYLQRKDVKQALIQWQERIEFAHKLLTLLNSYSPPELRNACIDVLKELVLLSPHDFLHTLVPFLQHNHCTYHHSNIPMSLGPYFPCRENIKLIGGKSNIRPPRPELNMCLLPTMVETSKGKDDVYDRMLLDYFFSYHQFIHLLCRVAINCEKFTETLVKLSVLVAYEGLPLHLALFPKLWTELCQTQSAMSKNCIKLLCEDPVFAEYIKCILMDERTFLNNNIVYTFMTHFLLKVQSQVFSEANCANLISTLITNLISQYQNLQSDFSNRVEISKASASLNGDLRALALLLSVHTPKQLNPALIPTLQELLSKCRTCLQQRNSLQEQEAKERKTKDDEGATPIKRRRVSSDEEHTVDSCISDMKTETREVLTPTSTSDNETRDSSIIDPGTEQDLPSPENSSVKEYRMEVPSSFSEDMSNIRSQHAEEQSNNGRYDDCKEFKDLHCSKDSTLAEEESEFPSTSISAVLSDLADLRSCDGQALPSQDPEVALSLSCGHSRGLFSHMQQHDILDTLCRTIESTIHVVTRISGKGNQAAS
Sequence of UniProt Q14166 (Q14166 whole entry, looked up): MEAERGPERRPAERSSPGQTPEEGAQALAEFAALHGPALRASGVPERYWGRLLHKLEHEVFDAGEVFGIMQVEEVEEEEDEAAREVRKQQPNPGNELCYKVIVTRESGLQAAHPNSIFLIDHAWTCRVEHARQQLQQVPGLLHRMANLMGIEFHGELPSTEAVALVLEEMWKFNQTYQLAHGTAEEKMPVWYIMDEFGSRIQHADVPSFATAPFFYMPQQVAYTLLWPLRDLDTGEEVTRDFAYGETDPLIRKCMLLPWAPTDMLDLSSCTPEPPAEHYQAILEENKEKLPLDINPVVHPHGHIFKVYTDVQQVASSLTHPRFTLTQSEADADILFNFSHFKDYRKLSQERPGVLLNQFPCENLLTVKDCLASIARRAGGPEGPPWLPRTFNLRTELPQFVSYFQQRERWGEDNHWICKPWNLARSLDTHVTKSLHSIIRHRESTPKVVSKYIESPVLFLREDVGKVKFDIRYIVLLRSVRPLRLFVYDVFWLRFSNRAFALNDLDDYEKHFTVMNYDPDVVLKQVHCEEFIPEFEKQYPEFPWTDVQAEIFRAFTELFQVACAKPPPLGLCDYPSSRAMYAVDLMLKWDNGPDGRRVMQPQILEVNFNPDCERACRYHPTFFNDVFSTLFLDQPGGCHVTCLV

Target	probe-labelled cysteine peptide fold change
USP8_P40818_809_NCYQDDINR (UniProt P40818)	-1.27
TRIM33_Q9UPN9_276_KKEDVSESVGASGQRPVFCPVHK (UniProt Q9UPN9)	-0.148
USP15_Q9Y4E8_633+634_ISTETEETEGSLHCCK (UniProt Q9Y4E8)	-1.51
USP34_Q70CQ2_3118_SNIRPPRPELNMCLLPTMVETSK (UniProt Q70CQ2)	-0.174
TTC1_Q99614_178_EMAINDCSK (UniProt Q99614)	-0.13
UBE2L6_O14933_86+98_IYHPNVDENGQICLPIISSENWKPCTK (UniProt O14933)	-1.39
TUBA4A_P68366_4_MRECISVHVGQAGVQMGNACWELYCLEHGIQPDGQMPSDK (UniProt P68366)	-0.408
TRPM2_O94759_72_ECVYFVESSK (UniProt O94759)	-0.249
UQCRC2_P22695_192_NALANPLYCPDYR (UniProt P22695)	0.158
TXN2_Q99757_90+93_VVNSETPVVVDFHAQWCGPCK (UniProt Q99757)	-2.07
UBA3_Q8TBC4_28_MAVDGGCGDTGDWEGR (UniProt Q8TBC4)	-0.0349
VAV3_Q9UKW4_187_CPENDIR (UniProt Q9UKW4)	-0.136
USP22_Q9UPT9_171_KITSNCTIGLR (UniProt Q9UPT9)	-0.757
UCK2_Q9BZX2_197_PAFEEFCLPTK (UniProt Q9BZX2)	0.255
UBA6_A0AVT1_156_YQCVVLTEMK	0.104
UNC45A_Q9H3U1_503_ALVGLCK (UniProt Q9H3U1)	-0.217
USP40_Q9NVE5_50_NQGGTCYLNSLLQTLHFTPEFR (UniProt Q9NVE5)	-1.83
UBR2_Q8IWV8_1717_GNPLHLCK (UniProt Q8IWV8)	-1.31
VPS41_P49754_638_DSTHCPLEK (UniProt P49754)	-0.152

Target	probe-labelled cysteine peptide fold change
TRAPPC6A_O75865_124_FLAFTCGLLR (UniProt O75865)	0.608
TRMT2A_Q8IZ69_270_GGTCAVAAPFDTVHIPEATK (UniProt Q8IZ69)	-0.357
UBAP2_Q5T6F2_71_NQDECIVALHDCNGDVNK (UniProt Q5T6F2)	-0.0464
VARS2_Q5ST30_549_QLWWGHQIPAYLVVEDHAQGEEDCWVVGR (UniProt Q5ST30)	0.141
TXN2_Q99757_93_VVNSETPVVVDFHAQWCGPCK (UniProt Q99757)	-1.7
VAPA_Q9P0L0_179_KLMEECK (UniProt Q9P0L0)	-0.275
UBE2G2_P60604_75_FTCEMFHPNIYPDGR (UniProt P60604)	-0.214
TTLL12_Q14166_361_PGVLLNQFPCENLLTVK (UniProt Q14166)	-0.111
UBA7_P41226_829_CQNYGIPPVNR (UniProt P41226)	0.153
UHRF2_Q96PU4_42_VWALFDVRPECQR (UniProt Q96PU4)	0.118
TRNAU1AP_Q9NX07_157_ALTECQGAVGLGSKPVR (UniProt Q9NX07)	-0.171
TUBA3C_P0DPH7_4+20+25_MRECISIHVGQAGVQIGNACWELYCLEHGIQPDGQMPSDK<|>TUBA3D_P68363_4+20+25_MRECISIHVGQAGVQIGNACWELYCLEHGIQPDGQMPSDK<|>TUBA1B_Q6PEY2_4+20+25_MRECISIHVGQAGVQIGNACWELYCLEHGIQPDGQMPSDK<|>TUBA3E_Q9BQE3_4+20+25_MRECISIHVGQAGVQIGNACWELYCLEHGIQPDGQMPSDK (UniProt Q9BQE3+Q6PEY2+P68363+P0DPH7)	0.131
TXNDC9_O14530_94_ESENVVCHFYR (UniProt O14530)	-0.0184
UBE2O_Q9C0C9_375_NCAQGEGSMAK (UniProt Q9C0C9)	-0.156
TRNT1_Q96Q11_373_YQGEHCLLK (UniProt Q96Q11)	-1.54
TRIM59_Q8IWR1_10+13_MHNFEEELTCPICYSIFEDPR<|>IFT80_Q9P2H3-3_10+13_MHNFEEELTCPICYSIFEDPR (UniProt Q9P2H3+Q8IWR1)	-1.63
UHRF1BP1L_A0JNW5_398_NGWANELLHEFECNVEMLK (UniProt A0JNW5)	-0.158
TRAP1_Q12931_527_KDTEVLFCFEQFDELTLLHLR (UniProt Q12931)	0.314
VCPIP1_Q96JH7_207+219_SQECLIPVHVDGDGHCLVHAVSR (UniProt Q96JH7)	-1.48
